Assay results published in PubChem BioAssay (NCI).
Compounds without any hit were thinned out: in the full panel of roughly 83,000, 20% have a hit.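 Interpretation: 100, growth as untreated; towards 0, rising growth inhibition; 0, no net growth; 0 to -100, cell death. Compounds scoring below 10 were considered active.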 Values without a mark were called inactive. Active and inactive are the calls of the source.

How the values were obtained:
Assay in all cases: NCI-60 one-dose screen, 48 h (100 = growth as untreated, 0 = no growth, -100 = all killed)
NCI-H23 lung = conditions: 10 µM unless noted
NCI-H322M lung = conditions: 10 µM unless noted
HOP-62 NSCLC = conditions: 10 µM unless noted
NCI-H460 lung = conditions: 10 µM unless noted
NCI-H522 lung = conditions: 10 µM unless noted
A549/ATCC NSCLC = conditions: 10 µM unless noted
786-0 renal = conditions: 10 µM unless noted
COLO 205 colon = conditions: 10 µM unless noted
DU-145 prostate = conditions: 10 µM unless noted
K-562 leukemia = conditions: 10 µM unless noted
MALME-3M melanoma = conditions: 10 µM unless noted
MDA-MB-231 breast = conditions: 10 µM unless noted
RXF 393 renal = conditions: 10 µM unless noted
SF-268 CNS = conditions: 10 µM unless noted
SF-295 CNS = conditions: 10 µM unless noted
SF-539 CNS = conditions: 10 µM unless noted
UACC-257 melanoma = conditions: 10 µM unless noted
M14 melanoma = conditions: 10 µM unless noted
HOP-92 NSCLC = conditions: 10 µM
NCI-H226 lung = conditions: 10 µM unless noted

Compound | growth (NCI-H23 lung) | growth (NCI-H322M lung) | growth (HOP-62 NSCLC) | growth (NCI-H460 lung) | growth (NCI-H522 lung) | growth (A549/ATCC NSCLC) | growth (786-0 renal) | growth (COLO 205 colon) | growth (DU-145 prostate) | growth (K-562 leukemia) | growth (MALME-3M melanoma) | growth (MDA-MB-231 breast) | growth (RXF 393 renal) | growth (SF-268 CNS) | growth (SF-295 CNS) | growth (SF-539 CNS) | growth (UACC-257 melanoma) | growth (M14 melanoma) | growth (HOP-92 NSCLC) | growth (NCI-H226 lung)
COc1cccc2c1CN(C(=O)c1ccc(O)c(C(=O)N3Cc4ccc(OCCC[P+](c5ccccc5)(c5ccccc5)c5ccccc5)cc4C3)c1)C2 | 75.4% | 99.1% | 102% | 61.4% | 78% | 101% | 103% | 54% | 89.1% | 22.6% | 70.8% | 86.9% | 104% | 80.5% | 76.3% | 64.4% | 44.8% | 89.3% | – | –
CCNC(=O)N1CCc2cc(OC)c(OCCc3ccc(OC)cc3)cc2C1c1ccc(OC)cc1C (configuration not stated) | 29% | 40.1% | 20.3% | 1.22% (active) | -8.18% (active) | 13.8% | 9.54% (active) | 27.6% | 16.2% | 16.5% | 45.9% | 19.7% | -12.7% (active) | 34% | 10.6% | 6.35% (active) | 50.5% | 20% | – | –
Fc1ccc(-c2cc3nc(C(Cl)Cl)nc(-c4ccco4)n3n2)cc1 | 37.3% | -22.3% (active) | -18.8% (active) | -17.3% (active) | 89.9% | -20.1% (active) | 33.2% | -45.4% (active) | -48.2% (active) | 33.4% | 93.3% | -26.2% (active) | -65.6% (active) | 3.07% (active) | -9.65% (active) | -43.4% (active) | 30.8% | – | – | –
COC(=O)c1[nH]nc2c1C1(C(=O)N(C)c3ccccc31)C(C#N)=C(N)O2 (configuration not stated) | 93.4% | 94.1% | 118% | 106% | 99.5% | 101% | 102% | 110% | 102% | 113% | 103% | 107% | 114% | 97.3% | 118% | 96.5% | 103% | 104% | – | –
Cc1ccc(NC(=S)NNC(=S)Nc2ccc(C)cc2)cc1 | 95.2% | 96.7% | 97.8% | 112% | 93.4% | 105% | 89.6% | 115% | 106% | 96.6% | 103% | 106% | – | 108% | 102% | 110% | 117% | – | 93.1% | –
CCCCCc1ccc(S(=O)(=O)Nc2cc(-c3csc(NC(=O)CN4CCN(CCO)CC4)n3)ccc2OC)cc1 | 71.3% | 52.3% | 78.7% | -14% (active) | 45.7% | 43.4% | -51.5% (active) | -21.4% (active) | 49.1% | 2.84% (active) | -80.9% (active) | 12.6% | – | 59.8% | -23.1% (active) | -69.2% (active) | -31.4% (active) | – | 46.8% | –
CS(=O)(=O)Nc1cc(-c2ccc3ncc(C#N)c(N[C@H](CO)c4ccccc4)c3c2)cnc1Cl | 45.2% | 78.3% | 46.8% | 74.3% | 25.7% | 83.5% | 54.8% | 57% | 62.4% | 41.4% | 29.8% | 43% | – | 28.4% | 57% | 43.7% | 59.7% | – | -2.14% (active) | –
C=CCN(C)S(=O)(=O)/N=C1\NC(=O)NC1=C(Cl)Cl | 37.5% | 95% | 76.5% | 45.6% | -57% (active) | 103% | 32.2% | -40.8% (active) | 72.8% | -3.52% (active) | -69.4% (active) | -25.5% (active) | – | 32.2% | 102% | -23.6% (active) | 57.4% | – | -23.4% (active) | –
CNC(=O)c1cc(-c2ccc(NC(=S)Nc3cc(C(F)(F)F)cc(C(F)(F)F)c3)cc2)nc2cccnc12 | 93.7% | 111% | 79.2% | 92.1% | – | 88.3% | 89.3% | 110% | 84.9% | 94.9% | 99.2% | 88.7% | 41.1% | 88.2% | 89.9% | 92.1% | 102% | 98.5% | – | 87.8%
